Where “and” joins values, the source holds several entries; their conditions need not be identical. Equal entries are not always repeated. Inconclusive results are not listed. The source holds several records for some structures; these can differ, active in one and inactive in another. Calls of active or inactive are those of the source. Unless noted, calls follow the shape of the dose curve; as a rule, active = well fitted curve in the direction sought with a large enough effect in the repeat runs; inconclusive = weak or mixed curves; inactive = no such curve, though single readings can be large; an effect the other way counts as inactive or inconclusive.
Legend:
[1] = qHTS assay to identify small molecule antagonists of the constitutive androstane receptor (CAR) signaling pathway - cell viability counter screen (AID 1224837); also: nearly all actives have a fitted effect of over 45% in size
How it was run: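 Read-out: CellTiter-Fluor fluorescence after 23 hr at 37 C/5% CO2. Cells: HepG2 double-stable for hCAR and CYP2B6-2.2kb. Compounds tested at 15 concentrations in the presence of CITCO, final concentration 50 nM.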

[2] = biological target: Nuclear receptor subfamily 1 group I member 3 (Homo sapiens) (UniProt Q14994); assay: qHTS assay to identify small molecule antagonists of the constitutive androstane receptor (CAR) signaling pathway (AID 1224838);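 also: HepG2 cells stably expressing hCAR with CYP2B6 luciferase reporter stimulated by CITCO; nearly all actives have a fitted effect of over 40% in size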
Chain of Nuclear receptor subfamily 1 group I member 3 (Homo sapiens) (Q14994 whole entry, looked up): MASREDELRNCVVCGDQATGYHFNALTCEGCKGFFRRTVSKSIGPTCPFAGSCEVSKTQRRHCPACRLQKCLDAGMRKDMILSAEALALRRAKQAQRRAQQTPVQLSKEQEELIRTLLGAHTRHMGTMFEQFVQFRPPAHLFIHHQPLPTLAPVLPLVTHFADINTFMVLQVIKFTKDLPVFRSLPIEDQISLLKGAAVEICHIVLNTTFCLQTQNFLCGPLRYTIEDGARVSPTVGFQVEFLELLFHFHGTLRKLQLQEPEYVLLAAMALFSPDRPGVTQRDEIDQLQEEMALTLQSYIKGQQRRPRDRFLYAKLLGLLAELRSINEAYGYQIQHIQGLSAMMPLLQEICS
How it was run: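 Read-out: ONE-Glo luciferase luminescence after 30 min at room temperature. HepG2-CYP2B6-hCAR double-stable cells, compounds in 15-point titration plus 50 nM CITCO final, 24 h at 37 C/5% CO2.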

[3] = biological target: Nuclear receptor subfamily 1 group I member 3 (Homo sapiens) (UniProt Q14994); assay: qHTS assay to identify small molecule agonists of the constitutive androstane receptor (CAR) signaling pathway (AID 1224839); also: nearly all actives have a fitted effect of over 15% in size; also: potency is read from the fitted curve at half-maximal effect;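 as to activation: HepG2 cells stably carrying human CAR and a CYP2B6 luciferase reporter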
How it was run: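 Luminescence read-out (ONE-Glo, 30 min, room temperature) from double-stable HepG2-CYP2B6-hCAR cells exposed 24 h to 15-point compound series in presence of 0.75 uM PK11195 final.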

[4] = qHTS assay to identify small molecule antagonists of the estrogen related receptor signaling pathway with the pleiotropic PPARgamma coactivator (PGC) from Tox21 10K library - cell viability counter screen (AID 1224840; active = well fitted cell-killing curve with a large enough effect in the repeat runs, not every such curve was filed as active; also: nearly all actives have a fitted effect of over 40% in size)
How it was run: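 Fluorescence read-out of CellTiter-Fluor viability reagent, added after cells had been exposed to compound in DMSO for 17.5 h at 37 C; 30 min development at 37 C/5% CO2. Cells: PGC/ERR line, 2,000/well.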

[5] = biological target: Thyrotropin receptor (Homo sapiens) (UniProt P16473); assay: qHTS assay to identify small molecule agonists of the thyroid stimulating hormone receptor (TSHR) signaling pathway (AID 1224843; calls by dose curve; also: nearly all actives have a fitted effect of over 45% in size)
Chain of Thyrotropin receptor (Homo sapiens) (P16473 whole entry, looked up): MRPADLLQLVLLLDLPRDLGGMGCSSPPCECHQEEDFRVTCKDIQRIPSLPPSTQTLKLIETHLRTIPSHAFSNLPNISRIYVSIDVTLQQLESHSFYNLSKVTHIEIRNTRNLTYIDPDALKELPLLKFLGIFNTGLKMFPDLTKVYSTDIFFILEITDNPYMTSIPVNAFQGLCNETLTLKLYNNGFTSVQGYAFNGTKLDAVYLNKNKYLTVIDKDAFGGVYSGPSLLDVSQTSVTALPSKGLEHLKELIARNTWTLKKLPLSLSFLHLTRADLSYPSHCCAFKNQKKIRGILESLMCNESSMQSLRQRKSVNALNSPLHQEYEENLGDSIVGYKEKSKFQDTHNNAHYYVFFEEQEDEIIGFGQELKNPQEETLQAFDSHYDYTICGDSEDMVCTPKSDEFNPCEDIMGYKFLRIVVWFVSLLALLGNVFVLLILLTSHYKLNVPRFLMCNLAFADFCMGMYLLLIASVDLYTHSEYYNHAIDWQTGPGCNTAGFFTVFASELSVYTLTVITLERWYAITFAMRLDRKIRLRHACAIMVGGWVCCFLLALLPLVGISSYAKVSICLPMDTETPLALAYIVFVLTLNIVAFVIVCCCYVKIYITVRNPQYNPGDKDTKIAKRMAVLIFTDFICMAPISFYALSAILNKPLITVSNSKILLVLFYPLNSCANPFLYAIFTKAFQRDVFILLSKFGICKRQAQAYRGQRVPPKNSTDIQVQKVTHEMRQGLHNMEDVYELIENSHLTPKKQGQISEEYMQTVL
How it was run: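 Agonist-mode screen: TSHR HEK293 cells received test chemicals for half an hour at room temperature, then HTRF cAMP detection reagents for one hour prior to fluorescence measurement. Each chemical ran as a 15-concentration series, triplicated.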

[6] = qHTS assay to identify small molecule agonists of the hypoxia (HIF-1) signaling pathway - cell viability counter screen (AID 1224844; calls by dose curve; also: nearly all actives have a fitted effect of over 50% in size)
How it was run: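 CellTiter-Glo luminescence read-out, 30 min RT, taken in the same wells as the beta-lactamase HRE reporter assay; HRE-bla ME-180 cells, 0.5% dialyzed FBS, 17 hr compound treatment at 37C, 5% CO2.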

[7] = qHTS assay to identify small molecule agonists of the hypoxia (HIF-1) signaling pathway (AID 1224846; active = well fitted activation curve with a large enough effect in the signal ratio in the repeat runs, not every such curve was filed as active; the % refers to the signal ratio)
How it was run: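 Beta-lactamase FRET read-out (CCF4-AM substrate) from ME-180 cells carrying an HRE-driven bla reporter, after 17 hrs compound exposure at 37C/5% CO2. Cells were seeded at 2,000 per well in 0.5% dialyzed FBS medium and preincubated 5 hrs.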

[8] = qHTS assay to identify small molecule agonists of H2AX - cell viability counter screen (AID 1224847; calls by dose curve; also: nearly all actives have a fitted effect of over 30% in size; also: potency is read from the fitted curve at half-maximal effect)
How it was run: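 CHO-K1 wt, 1000 cells/well, o/n 37C; cpds 15 conc, 3 h 37C, 0.76% DMSO; CellTiter-Glo, 30 min RT, luminescence.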

[9] = qHTS RealTime-Glo MT Cell Viability Assay in HEK293 cells - 32 hour (AID 1224868); also: nearly all actives have a fitted effect of over 50% in size; also: potency is read from the fitted curve at half-maximal effect
How it was run: (§1)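 Assay medium contained NanoLuc luciferase plus cell-permeant prosubstrate, added with HEK293 cells at 600 cells/well. After 5 h at 37 C/5% CO2 compounds were added; plates stayed at 37 C for 40 h with serial luminescence reads.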

[10] = A CellTox Green Cytotoxicity Assay to monitor cytotoxicity in HEK293 cells - 0 hour (AID 1224869); also: nearly all actives have a fitted effect of over 50% in size
How it was run: (§2)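 Read-out: fluorescence of a cell-impermeant cyanine dye staining DNA of dead cells, proportional to cytotoxicity. HEK293, 600 cells/well with reagent, compound (23 nL DMSO) added after 5 h; reads at 0, 8, 16, 24, 32, 40 h.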

[11] = qHTS RealTime-Glo MT Cell Viability Assay in HepG2 cells - 40 hour (AID 1224870); also: nearly all actives have a fitted effect of over 50% in size
How it was run: (§3)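 HepG2 cells (600/well) mixed with RealTime-Glo MT reagent, settled 5 h at 37 C/5% CO2 before compound addition. Nonlytic NanoLuc luminescence from viable-cell prosubstrate reduction read repeatedly during 40 h treatment at 37 C.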

[12] = A CellTox Green Cytotoxicity Assay to monitor cytotoxicity in HEK293 cells - 40 hour (AID 1224871); also: nearly all actives have a fitted effect of over 45% in size; also: potency is read from the fitted curve at half-maximal effect
How it was run: as §2

[13] = qHTS RealTime-Glo MT Cell Viability Assay in HEK293 cells - 16 hour (AID 1224872); also: nearly all actives have a fitted effect of over 50% in size; also: potency is read from the fitted curve at half-maximal effect
How it was run: as §1

[14] = A CellTox Green Cytotoxicity Assay to monitor cytotoxicity in HEK293 cells - 24 hour (AID 1224875); also: nearly all actives have a fitted effect of over 45% in size
How it was run: as §2

[15] = A CellTox Green Cytotoxicity Assay to monitor cytotoxicity in HepG2 cells - 16 hour (AID 1224876); also: nearly all actives have a fitted effect of over 45% in size
How it was run: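 HepG2, 600 cells/well premixed w/ CellTox Green; 5 h settle, 37 C/5% CO2; pintool cpd add (DMSO); 37 C, 40 h; fluorescence read at 0, 8, 16, 24, 32, 40 h.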

[16] = qHTS RealTime-Glo MT Cell Viability Assay in HEK293 cells - 40 hour (AID 1224874); conditions: RealTime-Glo luminescence; max response: stronger effect = lower value; also: nearly all actives have a fitted effect of over 50% in size; also: potency is read from the fitted curve at half-maximal effect
How it was run: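 Luminescence readout at each listed time point; HEK293, 600 cells/well, RealTime-Glo MT reagent added with cells; compounds pinned (23 nL in DMSO) after 5 h at 37 C; continuous culture at 37 C.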

[17] = qHTS assay to identify small molecule agonists of the estrogen related receptor (ERR) signaling pathway from Tox21 library (AID 1224849; calls by dose curve; also: nearly all actives have a fitted effect of over 15% in size); conditions: ERR reporter cell line, ONE-Glo luciferase, 18 h
How it was run: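 Luminescence readout (ONE-Glo, 30 min RT) after 18 h compound exposure at 37 C of NTP-supplied ERR reporter cells; cells were plated 6 h before compound addition by pin tool.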

[18] = qHTS RealTime-Glo MT Cell Viability Assay in HepG2 cells - 24 hour (AID 1224867); also: nearly all actives have a fitted effect of over 50% in size
How it was run: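 qHTS, HepG2, 600 cells/well, RealTime-Glo (NanoLuc + prosubstrate) added with cells; 5 h preincubation; DMSO compound addition; 37 C; luminescence at 0/8/16/24/32/40 h.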

[19] = qHTS assay to identify small molecule agonists of H2AX (AID 1224845; active = well fitted activation curve with a large enough effect in the signal ratio in the repeat runs, not every such curve was filed as active; the % refers to the signal ratio)
How it was run: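 Wild-type CHO-K1 cells, plated overnight, exposed 3hr at 37C to 15 concentrations (0.76% DMSO final). Lysed, then HTRF anti-pH2AX (S139) cryptate and anti-H2AX-d2 antibodies, 24 hr room temperature; 665/620 nm emission read.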

[20] = qHTS RealTime-Glo MT Cell Viability Assay in HepG2 cells - 8 hour (AID 1224873); also: nearly all actives have a fitted effect of over 55% in size
How it was run: as §3
% is scaled to controls: 0 for no effect and ±100 for the full control effect.

C=C(C)C(=O)OCCOCCOCCOC(=O)C(=C)C
inactive: Potency [1] | Potency [2] | Potency [3] | Potency [4] | Potency [5] | Potency [6] | outcome [7] | Potency [8] | Potency [9] | outcome [10] | outcome [11] | Potency [12] | Potency [13] | Potency [14] | Potency [15]

C=C(C)C(=O)Nc1ccc(Cl)c(Cl)c1
active: Potency [3] 55 µM and 48.4 µM | Potency [8] 102 µM | Potency [9] 19.7 µM and 21.8 µM | Potency [13] 22.1 µM and 21.8 µM | Potency [16] 19.7 µM and 24.4 µM
inactive: Potency [1] | Potency [2] | Potency [4] | Potency [5] | Potency [6] | outcome [7] | outcome [10] | outcome [11] | Potency [12] | Potency [14] | Potency [15]

ON=C1CCCCC1
inactive: Potency [1] | Potency [2] | Potency [3] | Potency [4] | Potency [5] | Potency [6] | outcome [7] | Potency [8] | activity change, positive = activation ([17]; at 92.4 µM (top of the series)) -1.41% and -1.15% | outcome [18] | Potency [9] | outcome [10] | outcome [11] | Potency [12] | Potency [13] | Potency [14] | Potency [15]

CCc1ccc(CCOc2ccc(CC3SC(=O)NC3=O)cc2)nc1 (stereo not drawn)
inactive: Potency [1] | Potency [2] | Potency [3] | Potency [4] | Potency [6] | Potency [19] | outcome [7] | Potency [8] | Potency [9] | outcome [10] | outcome [11] | Potency [12] | outcome [20] | Potency [14] | Potency [15]

CCCC(C)=O
inactive: Potency [1] | Potency [2] | Potency [3] | Potency [4] | Potency [6] | Potency [19] | outcome [7] | Potency [8] | outcome [18] | Potency [9] | outcome [10] | outcome [11] | Potency [12] | Potency [13] | max response [16] 3.18% and 6.23% | Potency [14] | Potency [15]

CCCCCCCCCCCCS
inactive: Potency [1] | Potency [2] | Potency [3] | Potency [4] | Potency [5] | Potency [6] | outcome [7] | Potency [8] | Potency [9] | outcome [10] | outcome [11] | Potency [12] | Potency [13] | outcome [20] | max response [16] 0.961% and 6.67% | Potency [14] | Potency [15]

CC1CCC(C(C)C)C(O)C1 (stereo not drawn)
inactive: Potency [1] | Potency [2] | Potency [3] | Potency [4] | Potency [5] | Potency [6] | outcome [7] | Potency [8] | outcome [18] | Potency [9] | outcome [10] | outcome [11] | Potency [12] | Potency [13] | Potency [14] | Potency [15]

O=C(O)c1cc(=O)c2c(OCC(O)COc3cccc4oc(C(=O)O)cc(=O)c34)cccc2o1
inactive: Potency [1] | Potency [2] | Potency [3] | Potency [4] | Potency [5] | Potency [6] | Potency [8] | Potency [9] | outcome [10] | outcome [11] | Potency [12] | Potency [13] | outcome [20] | max response [16] 0.302% and 1.24% | Potency [14] | Potency [15]

O=[N+]([O-])c1ccc(/C=C/c2ccc([N+](=O)[O-])cc2S(=O)(=O)O)c(S(=O)(=O)O)c1
inactive: Potency [1] | Potency [2] | Potency [3] | Potency [4] | Potency [6] | outcome [7] | Potency [8] | outcome [18] | Potency [9] | outcome [10] | outcome [11] | Potency [12] | Potency [13] | outcome [20] | Potency [14] | Potency [15]

O=C(OCCOCCOC(=O)c1ccccc1)c1ccccc1
inactive: Potency [1] | Potency [2] | Potency [3] | Potency [4] | Potency [6] | Potency [19] | outcome [7] | Potency [8] | outcome [10] | outcome [11] | Potency [12] | outcome [20] | max response [16] -18.1% | Potency [14] | Potency [15]

CCCCOC(=O)COc1ccc(Cl)cc1Cl
inactive: Potency [1] | Potency [2] | Potency [3] | Potency [4] | Potency [6] | Potency [19] | outcome [7] | Potency [8] | outcome [18] | Potency [9] | outcome [10] | outcome [11] | Potency [12] | Potency [13] | outcome [20] | Potency [14] | Potency [15]

CCCCCC/C(C=O)=C\c1ccccc1
44.1 µM (active) and inactive: Potency [12]
inactive: Potency [1] | Potency [2] | Potency [3] | Potency [4] | Potency [5] | Potency [6] | outcome [7] | Potency [8] | outcome [18] | Potency [9] | outcome [10] | outcome [11] | Potency [13] | outcome [20] | max response [16] -10.1% and 0.846% | Potency [14] | Potency [15]

CC(=O)c1ccccc1
inactive: Potency [1] | Potency [2] | Potency [3] | Potency [4] | Potency [5] | Potency [6] | outcome [7] | Potency [8] | outcome [18] | Potency [9] | outcome [10] | outcome [11] | Potency [12] | Potency [13] | max response [16] 0.254% and 9.46% | Potency [14] | Potency [15]

N[C@@H](Cc1cc(I)c(Oc2cc(I)c(O)c(I)c2)c(I)c1)C(=O)O
inactive: Potency [1] | Potency [2] | Potency [3] | Potency [4] | Potency [5] | Potency [6] | outcome [7] | Potency [8] | activity change, positive = activation ([17]; at 42.5 µM (top of the series)) -1.09% and 0.396% | outcome [18] | Potency [9] | outcome [10] | outcome [11] | Potency [12] | Potency [13] | max response [16] 12.3% and 0.808% | Potency [14] | Potency [15]

Cc1cccc(O)c1
inactive: Potency [1] | Potency [2] | Potency [3] | Potency [4] | Potency [6] | outcome [7] | Potency [8] | activity change, positive = activation ([17]; at 92.4 µM (top of the series)) 8.59% and 2.31% | outcome [18] | Potency [9] | outcome [10] | outcome [11] | Potency [12] | Potency [13] | outcome [20] | max response [16] 3.75% and 3.48% | Potency [14] | Potency [15]
